Test results from PubChem BioAssay (EPA / NIEHS).
Where “and” joins values, the source holds several entries; their conditions need not be identical. Equal values may be shown once. The source holds several records for some structures; these can differ, active in one and inactive in another. Calls of active or inactive are those of the source. The calls were made as follows, unless noted: active = hit-call score of the fitted dose curve at least 0.9, where 1 is the maximum; inactive = score below 0.9.

read-out: Thrombomodulin, THBD (gene 7056); assay: BSK_LPS_Thrombomodulin: BioMAP Diversity Plus: LPS Assay for Thrombomodulin Biomarker Activity (AID 2284296); conditions: primary human HUVEC with PBMC
Outline: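 Human umbilical vein endothelial cells co-cultured with PBMC and stimulated with LPS; cell-surface thrombomodulin measured by ELISA 24 hours after compound. Gain or loss versus DMSO; cytotoxicity checked by SRB staining in parallel cultures.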

| Compound | outcome | AC50 |
| --- | --- | --- |
| CC(CCC(=O)O)(c1ccc(O)cc1)c1ccc(O)cc1 | inactive | – |
| CC(C)C(=O)OCCc1ccccc1 | inactive | – |
| c1ccc(Nc2cccc3ccccc23)cc1 | – | 33.7 µM (active) and 31.2 µM (active) |
| C[N+](C)(C)CCCNS(=O)(=O)C(F)(F)C(F)(F)C(F)(F)C(F)(F)C(F)(F)C(F)(F)C(F)(F)C(F)(F)F | inactive | 21.4 µM (active) |
| Oc1ccccc1Cc1ccccc1O | inactive | – |
| CCCC(C)C(=O)OCC (centres undefined) | inactive | – |
| CCCCCCCCCCCC(=O)N(C)CC(=O)O | inactive | – |
| Nc1nc(N)nc(-c2ccccc2)n1 | inactive | – |
| O=C(O)C(F)(F)C(F)(F)C(F)(F)C(F)(F)C(=O)O | inactive | – |

read-out: CD69, CD69 (gene 969); assay: BSK_LPS_CD69: BioMAP Diversity Plus: LPS Assay for CD69 Biomarker Activity (AID 2284303); conditions: primary human HUVEC with PBMC
Outline: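 Human umbilical vein endothelial cells co-cultured with PBMC under LPS stimulation, chemical exposure 24 h; cell-surface CD69 measured by ELISA and fitted in the positive direction versus DMSO.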

| Compound | outcome | AC50 |
| --- | --- | --- |
| CC(CCC(=O)O)(c1ccc(O)cc1)c1ccc(O)cc1 | inactive | – |
| CC(C)C(=O)OCCc1ccccc1 | inactive | – |
| c1ccc(Nc2cccc3ccccc23)cc1 | – | 36.5 µM (active) and 20 µM (active) |
| C[N+](C)(C)CCCNS(=O)(=O)C(F)(F)C(F)(F)C(F)(F)C(F)(F)C(F)(F)C(F)(F)C(F)(F)C(F)(F)F | inactive | 30 µM (active) |
| Oc1ccccc1Cc1ccccc1O | inactive | – |
| CCCC(C)C(=O)OCC (centres undefined) | inactive | – |
| CCCCCCCCCCCC(=O)N(C)CC(=O)O | inactive | – |
| Nc1nc(N)nc(-c2ccccc2)n1 | inactive | – |
| O=C(O)C(F)(F)C(F)(F)C(F)(F)C(F)(F)C(=O)O | inactive | – |

tested on: IYD (gene 389434); assay: CCTE_GLTED_hIYD: CCTE's human Iodotyrosine Deiodinase (xIYD) Inhibition Assay, Great Lakes Toxicology and Ecology Division (GLTED) Lab (AID 2284317; active = hit-call score of the fitted dose curve at least 0.9, where 1 is the maximum;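 also: cell-free human IYD enzyme made in baculovirus insect cells; iodide freed from monoiodotyrosine measured by cerium arsenite color change at 420 nm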); conditions: not given
Outline: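 Human IYD expressed in a baculovirus-insect cell system was incubated 3 h with monoiodotyrosine and test chemical. Released iodide, separated on Dowex columns, was quantified by the Sandell-Kolthoff reaction at 420 nm; plates were normalized to MNT and DMSO/NaOH controls.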

| Compound | outcome | AC50 |
| --- | --- | --- |
| CCCCC(CC)COC(=O)/C=C/c1ccc(OC)cc1 (centres undefined) | inactive | – |
| CCCCCCCCCCCCc1ccc(O)cc1 | – | 24 µM (active) |
| CN(C)c1ccc2nc3ccc(=[N+](C)C)cc-3sc2c1 | – | 2.73 µM (active) |
| CCCCCCCCCC[N+](C)(CCCCCCCCCC)CCC[Si](OC)(OC)OC | – | 77.2 µM (active) |
| O=C(Nc1ccccc1)c1cc(Cl)ccc1O | inactive | – |
| CCCCCCCOC(=O)c1ccc(O)cc1 | – | 50.4 µM (active) |
| O=c1c(O)c(-c2ccc(O)cc2O)oc2cc(O)cc(O)c12 | – | 144 µM (active) |
| CCCCC/C=C\C/C=C\CCCCCCCC(=O)O | – | 137 µM (active) |
| CCCCCCCCCCCCCCCCCCOS(=O)(=O)O | – | 19.5 µM (active) |
